Compound activity (PubChem)
A selection: hits, their analogues and other compounds. The true share with any hit is near 2.5%.
MEKK2 mut-MEK5 – MEK5 binding signal on mutant MEKK2 PB1, primary screen, biochemical, multiplex bead flow cytometry, Alexa488-MEK5 | percent response, % at 10 µM | Alexa488-MEK5 binding to MEKK2 mutant | actives 0.35% (n = 290,000); in the data active means percent response above about 24%, passing the limit was not always enough
MEKK2 WT-MEK5 – modulators of MEK5 binding to wildtype MEKK2, primary screen, biochemical, multiplex bead flow cytometry, Alexa488-MEK5 | Mitogen-activated protein kinase kinase kinase 2 (Homo sapiens), Q9Y2U5 | Alexa488-MEK5 binding to MEKK2 WT; actives lie on both sides | binding response (% of control), % at 10 µM | actives 1.1% (n = 290,000); in the data active means binding response below about 67% or above about 130%
UBC13 inh – UBC13 polyubiquitin chain formation inhibitors, primary screen, biochemical, TR-FRET, uHTS; Ubiquitin-conjugating enzyme E2 N (Homo sapiens), P61088; inhibition, % at 20 µM; actives 0.47% (n = 330,000); AID 485273, 2010; in the data active means inhibition above about 45%, passing the limit was not always enough
Rce1 inh – yeast Rce1p protease inhibitors, primary screen, biochemical, fluorescence, cell-free homogeneous. actives 0.27% (n = 290,000). calls only. yeast membranes, quenched prenylated peptide cleavage fluorescence;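 active means fall in fluorescence gain of 50% or more versus controls, with final raw signal at or below 3038400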;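 further: plate controls were neutral control wells for no effect and wells lacking membranes for full effect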
MEKK3 PB1 HTS – modulators of MEKK3-MEK5 PB1 binding, primary screen, biochemical, wildtype MEKK3, multiplex bead flow cytometry, Alexa488-MEK5; binding response (% of control), % at 10 µM; Mitogen-activated protein kinase kinase kinase 3 (Homo sapiens), Q99759; bead-based flow cytometry, Alexa488-MEK5 binding to MEKK3; actives lie on both sides; 0 = blocked by unlabeled MEK5, 100 = vehicle; actives 1.4% (n = 290,000);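 active means binding response more than 3 SD above or below the average of its plate-row segment, actives on both sides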;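 further: Alexa488 bead fluorescence after subtracting the streptavidin-only scavenger bead signal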
Target sequence (Q99759 whole entry, looked up): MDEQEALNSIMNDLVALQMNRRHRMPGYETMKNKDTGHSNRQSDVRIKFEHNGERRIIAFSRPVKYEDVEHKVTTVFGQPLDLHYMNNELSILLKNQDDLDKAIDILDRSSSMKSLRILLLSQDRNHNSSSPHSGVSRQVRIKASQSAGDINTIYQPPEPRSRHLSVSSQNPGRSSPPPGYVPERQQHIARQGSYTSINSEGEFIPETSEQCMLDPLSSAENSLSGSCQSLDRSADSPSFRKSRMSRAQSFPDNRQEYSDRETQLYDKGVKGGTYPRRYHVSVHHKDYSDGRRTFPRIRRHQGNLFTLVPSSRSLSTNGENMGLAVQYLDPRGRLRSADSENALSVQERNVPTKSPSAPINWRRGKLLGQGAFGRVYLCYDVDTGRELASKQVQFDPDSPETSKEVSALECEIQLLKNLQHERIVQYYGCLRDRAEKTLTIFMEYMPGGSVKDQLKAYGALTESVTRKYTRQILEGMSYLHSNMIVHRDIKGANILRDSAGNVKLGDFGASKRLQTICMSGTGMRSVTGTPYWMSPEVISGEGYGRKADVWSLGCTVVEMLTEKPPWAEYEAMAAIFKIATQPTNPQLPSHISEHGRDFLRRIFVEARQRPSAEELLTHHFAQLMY
MEKK2wt confirm – modulators of MEK5 binding to wildtype MEKK2, confirmation, biochemical, single concentration, multiplex bead flow cytometry; Alexa488-MEK5 binding to MEKK2 WT; actives lie on both sides; shares compounds with MEKK3 PB1 HTS; AID 1892, 2009; actives 2.4% (n = 5,900); binding response (% of control), % at 10 µM; in the data active means binding response below about 16% or above about 210%; inactive means in between
MEKK2mut confirm – mutant MEKK2 PB1-MEK5 binding signal retest – biochemical, single concentration, multiplex bead flow cytometry, confirmation; actives 2% (n = 5,900); shares compounds with MEKK3 PB1 HTS; Alexa488-MEK5 binding to MEKK2 mutant; AID 1893, 2009; percent response, % at 10 µM; in the data active means percent response mostly above about 71%, no sharp cut-off; inactive means mostly below about 38%;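 further: higher means compound restores mutant binding toward wildtype level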
MEKK3-MEK5 inh – MEKK3 wild-type PB1 binding to MEK5, inhibitors, confirmation, biochemical, bead multiplex flow cytometry, single concentration, wildtype. AID 1894, 2009. actives 1.8% (n = 5,900). Alexa488-MEK5 binding to MEKK3; hits give low values. binding response (% of control), % at 10 µM. shares compounds with MEKK3 PB1 HTS;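 active means binding response below 72% of control, or above a set upper limit, though filed actives all read lower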;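 further: 100% = DMSO only wells and 0% = binding blocked by excess unlabeled MEK5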
* marks the source's active call; other numbers are inactive results; i = inactive; . = no result shown; [ ] = dose if it differs, or a comment.

SMILES | MEKK2 mut-MEK5 | MEKK2 WT-MEK5 | UBC13 inh | Rce1 inh | MEKK3 PB1 HTS | MEKK2wt confirm | MEKK2mut confirm | MEKK3-MEK5 inh
CC1Cc2ccccc2N1C1=CC(=O)CCC1 (stereo unspecified) | -47 | 0.0*[inhibitor] | 0 | i | 0.0*[inhibitor] | 108 | 9 | 106
CC(C)(C)NC(=O)COc1ccc(CNCc2cccs2)cc1 | -27 | -1.0*[inhibitor] | 2 | i | 2.0*[inhibitor] | 109 | 9 | 102
Cc1nc(CS(=O)(=O)c2ccc(Cl)cc2)sc1C(=O)O | 23 | 129 | 1 | i | 129* | 101 | -4 | 101
CC(C)(Cc1ccc(O)cc1)NC(=O)CC(=O)N=Nc1c(O)[nH]c2ccc(Br)cc12 | 40 | 108 | -23 | . | 21*[inhibitor] | 106 | 9 | 105
COc1cccc2cc(C(=O)NCc3ccc(C)cc3)c(=O)oc12 | 4 | 103 | 7 | i | 99 | . | . | .
Cc1cccc(NC(=O)c2ccc(C3SCC(=O)N3CCc3ccccc3)cc2)c1C (stereo unspecified) | -6 | 77 | 0 | i | 86 | . | . | .
CCOC(=O)c1c(C)[nH]c(C(=O)NCc2ccco2)c1C | 6 | 122 | -4 | i | 143* | 96 | 0 | 97
CCn1c(O)c(N=NC(=O)CNc2ccc(C)cc2)c2ccccc21 | -1 | 103 | -4 | i | 104 | . | . | .
COc1ccccc1CN1CC(C(=O)N(C)Cc2ccc(C)o2)CCC1=O (stereo unspecified) | 5 | 102 | 1 | i | 101 | . | . | .
CCOc1ccc(Nc2c3ccccc3nc3ccccc23)cc1 | 30 | 149* | -86 | i | 104 | 136 | 19 | 107
CN(c1ccc(F)cc1)S(=O)(=O)c1ccc(Cl)c(C(=O)Nc2ccncc2)c1 | . | . | 8 | i | . | . | . | .
NC(=O)CCCn1c(C(=O)c2ccc(Cl)cc2)c2ccc([N+](=O)[O-])cc2[n+]1[O-] | . | . | -27 | i | . | . | . | .
COc1ccc(C2c3c(ncn(CCCO)c3=N)Oc3ccc4ccccc4c32)cc1OC (stereo unspecified) | 15 | 118 | 8 | i | 98 | . | . | .
CC(C)(C)NC(=O)NC(=O)COC(=O)COc1ccc(Cl)cc1Cl | -3 | 93 | -1 | . | 75*[inhibitor] | 103 | 5 | 107
Cn1c(CN2CCN(C(=O)c3ccc(F)cc3)CC2)nc2cc([N+](=O)[O-])ccc21 | 1 | 106 | 0 | i | 147* | 100 | 0 | 101
O=C(Nc1ccccc1C(=O)NC(Cc1ccc(O)cc1)C(=O)O)c1ccccc1 (stereo unspecified) | 9 | 103 | 8 | i | 104 | . | . | .
CCNc1ccc(C(=O)Nc2ccc3nc(C)sc3c2)cc1[N+](=O)[O-] | 0 | 98 | -33 | i | 80 | . | . | .
Nc1nonc1-n1nnc(C(=O)N/N=C/c2cccc(Cl)c2)c1CSc1ccccc1 | -28 | 82 | -15 | . | 84 | . | . | .
O=S(=O)(NC1CCCC1)c1ccc(S(=O)(=O)N(Cc2cccs2)CC2CCCO2)cc1 (stereo unspecified) | -31 | -2.0*[inhibitor] | 0 | i | 1.0*[inhibitor] | 102 | 4 | 105
Cc1cc2c(cc1C)NC(CC(=O)NCc1ccccc1)C(=O)N2 (stereo unspecified) | 6 | 107 | -13 | i | 109 | . | . | .
O=S(=O)(c1ccc(C(F)(F)F)cc1)N1CCCN(c2ccc(C(F)(F)F)cn2)CC1 | -26 | 46*[inhibitor] | -1 | i | 47*[inhibitor] | 104 | 4 | 107
Cc1c(NC(=O)c2ccc(-c3cccc([N+](=O)[O-])c3)o2)c(=O)n(-c2ccccc2)n1C | -8 | 92 | -9 | i | 99 | . | . | .
CN(C)N1C(N)=C(C#N)C(c2cccs2)C2=C1CC(C)(C)CC2=O (stereo unspecified) | . | . | 0 | i | . | . | . | .
Cc1ccccc1-c1nc(CN2CCC(C(=O)NCCCN3CC(C)CC(C)C3)CC2)c(C)o1 (stereo unspecified) | 18 | 142* | 5 | i | 107 | 127 | 18 | 102
O=C(CSc1nc2ccccc2c(=O)n1-c1ccccc1)N1CCN(CCO)CC1 | -21 | 3.0*[inhibitor] | -10 | i | 2.0*[inhibitor] | 96 | 1 | 104
SMILES | MEKK2 mut-MEK5 | MEKK2 WT-MEK5 | UBC13 inh | Rce1 inh | MEKK3 PB1 HTS | MEKK2wt confirm | MEKK2mut confirm | MEKK3-MEK5 inh
CCN(CC)S(=O)(=O)c1cccc(-c2nnc(SCC(=O)NC)n2N)c1 | -17 | 7.0*[inhibitor] | 13 | i | 6.0*[inhibitor] | 114 | 10 | 107
O=C(NCc1cccc(Cl)c1)C1CCC(=O)N(CCCN2CCCC2=O)C1 (stereo unspecified) | 3 | 105 | 1 | i | 105 | . | . | .
O=C(N/N=C/c1cn(Cc2cccc(F)c2)c2ccccc12)c1cc(O)cc(O)c1 | -17 | 65*[inhibitor] | 26 | i | 79*[inhibitor] | 74 | -13 | 81
CCn1c(O)c(N=NC(=O)CNc2cccc(C)c2)c2ccccc21 | 1 | 107 | 4 | i | 148* | 100 | 3 | 102
O=C(COC(=O)c1cc(=O)[nH]c(=O)[nH]1)Nc1ccccc1F | . | . | -1 | . | . | . | . | .
Cn1c(CC(=O)Nc2ccc(F)cc2)c(Sc2ccccc2)c2ccccc21 | 54* | 122 | -11 | i | 104 | 117 | 5 | 103
O=C(Nc1nnc(-c2ccc3c(c2)CCCC3)o1)c1ccc(Cl)cc1Cl | 1 | 104 | -19 | i | 103 | . | . | .
CN(C)S(=O)(=O)c1ccc(C(=O)NC(=O)CSc2ccccc2)cc1 | -1 | 102 | 5 | i | 131* | 100 | 1 | 105
O=C1c2ccc3c4c(ccc(c24)C(=O)N1NC(=O)C(F)(F)F)CC3 | 1 | 98 | -18 | i | 99 | . | . | .
CC1(C)Cc2c(c(N3CCOCC3)nc3sc(-c4ccc(C(=O)O)o4)c(N)c23)CO1 | 62* | -5.0* | -8 | i | 80 | 89 | -2 | 93
COc1ccc(C(CCNC(C)c2ccccc2)c2ccc(F)cc2)cc1 (stereo unspecified) | 46 | 156* | 38 | i | 107 | 124 | 6 | 103
CCN(CC)CCN(C(=O)c1ccc(S(=O)(=O)N(C)C2CCCCC2)cc1)c1nc2ccc(OC)cc2s1 | 5 | 129 | 0 | i | 103 | . | . | .
CC1(C)Cc2ccccc2/C(=C/C(=O)N2CCCCCC2)N1 | -9 | 85 | 8 | i | 79*[inhibitor] | 103 | 3 | 102
Cc1ccc(OCC(O)Cn2c3ccccc3c3ccccc32)cc1 (stereo unspecified) | 6 | 109 | 6 | i | 106 | . | . | .
